About 2,200 (92%) of roughly 2,400 compounds were called active.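 The calls were made as follows: active = mean inhibition over triplicate runs exceeds the cutoff derived for the earlier primary screen (cut at about 25% in these data); inactive = the rest.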 So high a share suggests a set chosen from earlier hits. The list shows a part of the results.
target: Platelet-activating factor acetylhydrolase IB subunit alpha2 (Homo sapiens) (UniProt P68402); assay: inhibition of human PAFAH1B2 catalytic subunit – biochemical, fluorescence polarization, FP-rhodamine probe, triplicate, confirmation (AID 493034); details: recombinant PAFAH1B2, FP-rhodamine probe fluorescence polarization; at 3.39 µM; hits give high values;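 also: 0% = enzyme with DMSO and 100% = wells lacking PAFAH1B2 protein; inhibitors lower polarization by leaving the probe unbound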
Sequence (P68402 whole entry, looked up): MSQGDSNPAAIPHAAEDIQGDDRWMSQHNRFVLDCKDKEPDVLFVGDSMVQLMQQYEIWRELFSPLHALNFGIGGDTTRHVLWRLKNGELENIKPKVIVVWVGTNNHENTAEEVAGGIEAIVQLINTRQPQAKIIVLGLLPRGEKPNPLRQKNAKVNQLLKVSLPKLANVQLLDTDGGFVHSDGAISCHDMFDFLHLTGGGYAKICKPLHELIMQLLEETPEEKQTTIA

Row | Structure (SMILES) | inhibition
1 | CCCC(=O)Nc1sc(-c2ccccc2)c(-c2ccccc2)c1C(=O)O | 43.5% (active)
2 | NC1=NC(=O)/C(=C/c2cn(CCC(=O)O)nc2-c2ccc(Cl)cc2)S1 | 24.1% (active)
3 | CCC(C)CCCCCCCCCCC(=O)O (configuration not stated) | 16.6% (inactive)
4 | O=[N+]([O-])c1cc(-c2csc(NCCc3nc4cc(C(F)(F)F)ccc4n3CCCO)n2)ccc1Cl | 14.9% (inactive)
5 | COc1ccc(CCN(C)Cc2c(O)ccc3cc(Br)ccc23)cc1OC | 14.9% (inactive)
6 | C[C@H]1CN([C@@H](C)CO)C(=O)c2cccc(NC(=O)Nc3ccc(C(F)(F)F)cc3)c2O[C@@H]1CN(C)C(=O)Nc1ccc(F)cc1 | 57% (active)
7 | CNc1nc(NCCOC23CC4CC(CC(C4)C2)C3)nc(OCC(F)(F)F)n1 | 22.2% (inactive)
8 | O=C1N[C@@H](Cc2ccccc2)COC(=O)[C@@H](Cc2ccc(F)cc2)C/C=C\C[C@@H]1CC(=O)N(CCO)Cc1ccccc1 | 37.2% (active)
9 | NS(=O)(=O)c1cccc(NC(=O)CC23CC4CC(C2)CC(CC(=O)Nc2cccc(S(N)(=O)=O)c2)(C4)C3)c1 | 27.4% (active)
10 | CC(=O)C[C@H](O)CC(=O)[C@H]1OC(=O)CCCCCCCCc2ccccc21 | 31.4% (active)
11 | O=c1[nH]c2c(s1)C(c1ccco1)C1C3CCC(C3)C1S2 (configuration not stated) | 51.9% (active)
12 | NC(=S)N=Nc1c(O)n(CCCl)c2ccc(Br)cc12 | 30.4% (active)
13 | CN(C(=O)COC(=O)c1ccc(Cl)c(S(=O)(=O)NCc2ccccc2)c1)C1CCS(=O)(=O)C1 (configuration not stated) | 19.1% (inactive)
14 | Cc1ccc(S(=O)(=O)Nc2ccccc2-c2ccccc2NS(=O)(=O)c2ccc(C)cc2)cc1 | 43.8% (active)
15 | Cc1ccc(S(=O)(=O)Oc2ccc(/C=C3/C(=N)N4C(=NC3=O)SN=C4S(C)(=O)=O)cc2)cc1 | 50% (active)
16 | Cc1ccc(S(=O)(=O)N2[C@@H](c3ccc(Cl)cc3)C(C(=O)O)=C[C@H]2C(C)(C)C)cc1 | 21% (inactive)
17 | O=C(/C=C/c1ccc(O)c(O)c1)OCCc1ccccc1 | 19.7% (inactive)
18 | COc1cc(/C=N/NC(=O)c2cc(C34CC5CC(CC(C5)C3)C4)[nH]n2)ccc1O | 24.7% (active)
19 | Cc1ccccc1C(=O)N1CCN(c2ccc(NC(=O)CSc3ccc(Cl)cc3)cc2)CC1 | 23.5% (inactive)
20 | O=C(NCc1n[nH]c(=S)n1-c1ccc(Br)cc1)c1ccc(S(=O)(=O)N2CCCCC2)cc1 | 23.9% (inactive)
21 | COc1ccccc1NC(=O)COC(=O)C12CC3CC(CC(Br)(C3)C1)C2 | 26.2% (active)
22 | CCCCNC(=O)Oc1ccc(C(=O)N2c3ccccc3NC(=O)C2C)cc1 (configuration not stated) | 41.2% (active)
23 | O=c1[nH]c(CCl)nc2cc(-c3ccc(Cl)cc3)sc12 | 61% (active)
24 | O=C(C[C@H]1C/C=C/CC[C@H](Cc2ccc(F)cc2)C(=O)O[C@H](c2ccccc2)CNC1=O)NCCO | 23.6% (inactive)
25 | CCc1cccc(Nc2cnn(C34C[C@@H]5C[C@@H](CC(CC(=O)O)(C5)C3)C4)c(=O)c2Cl)c1 | 20.4% (inactive)
26 | O=C(O)c1[nH]c2ccccc2c1C(c1cc(Cl)cc([N+](=O)[O-])c1O)c1c(C(=O)O)[nH]c2ccccc12 | 43.8% (active)

Row | Structure (SMILES) | inhibition
27 | COc1cc(/C=N/NS(=O)(=O)c2ccc(C(C)(C)C)cc2)cc([N+](=O)[O-])c1O | 14.5% (inactive)
28 | O=C(COc1ccc2c(-c3ccccc3)cc(=O)oc2c1)N[C@@H](Cc1c[nH]c2ccc(O)cc12)C(=O)O | 55.4% (active)
29 | C[C@H](NC(=O)c1nc[nH]c1C(=O)NCC(=O)OCc1ccccc1)c1ccccc1 | 23.8% (inactive)
30 | O=C(O)CN1C(=O)C2C3CC(C2C1=O)C1C(c2ccc(F)cc2)c2sc(=O)[nH]c2SC31 (configuration not stated) | 54.6% (active)
31 | CCOC(=O)c1ccccc1NC(=O)CSc1nnc(C)c(=O)[nH]1 | 22.2% (inactive)
32 | O=C(O)CCN1C(=O)C2C3CC(C2C1=O)C1C(c2ccccc2)c2sc(=O)[nH]c2SC31 (configuration not stated) | 79.6% (active)
33 | CC1(C)Cc2ccccc2C2=C(C(=O)N3CCCCCC3)C(=O)C(=O)N21 | 64.2% (active)
34 | CCOC(=O)c1sc(N(Cc2ccccc2)C(=O)COC(=O)c2ccccc2O)nc1C | 1.5% (inactive)
35 | CCc1ccc([C@@H]2CC=C(C(=O)O)[C@H](c3ccc(C(C)(C)C)cc3)N2S(=O)(=O)c2ccc(C)cc2)cc1 | 97.5% (active)
36 | CCCCOc1ccc(CNC(=O)NS(=O)(=O)c2ccc(OCC(C)C)cc2)cc1 | 57.7% (active)
37 | Cc1ccc(S(=O)(=O)CCC(=O)NCCN2C(=O)S/C(=C/c3ccc(F)cc3)C2=O)cc1 | 21.1% (inactive)
38 | N=C(N)c1ccc(N=Nc2c(O)ccc3c2[nH]c2ccccc23)cc1 | 33.4% (active)
39 | Cn1c(=S)[nH]c2sc3c(c2c1=O)CCC(C(C)(C)C)C3 (configuration not stated) | 41.1% (active)
40 | CC(C)(C)n1cnc2cc(NCc3ccc(Br)cc3)ccc21 | 35.2% (active)
41 | NC(=O)c1c(NC(=O)CN2CCN(S(=O)(=O)c3ccccc3)CC2)sc2c1CCC2 | 1.51% (inactive)
42 | CCCCCCCCCCCC(=O)O | 21.5% (inactive)
43 | O=C(CSc1nc(C2CC2)nc2ccccc12)Nc1ccc2c(c1)OCCO2 | 1.2% (inactive)
44 | CC1CCN(S(=O)(=O)c2ccc(NC(=O)Cc3cccs3)cc2)CC1 | 19.6% (inactive)
45 | Cc1ccc(S(=O)(=O)N2[C@@H](c3ccc(Br)cc3)C(C(=O)O)=CC[C@H]2c2ccc(C(C)C)cc2)cc1 | 93.5% (active)
46 | CC(C)(C)OC(=O)[C@H]1[C@H](c2ccc([N+](=O)[O-])cc2)C2(C(=O)c3ccccc3C2=O)C2c3ccccc3C=NN21 (some centres not stated) | 73.7% (active)
47 | C[C@H](CO)N1C[C@H](C)[C@@H](CN(C)C(=O)Nc2ccc(C(F)(F)F)cc2)Oc2c(NC(=O)Nc3ccccc3)cccc2C1=O | 42.3% (active)
48 | C=CCn1c(-c2cccn(Cc3ccc(Cl)cc3)c2=O)n[nH]c1=S | 22.8% (inactive)
49 | CC(Sc1ccc(S(=O)(=O)N2CCN(C)CC2)cn1)C(=O)NC1(C#N)CCCCC1 (configuration not stated) | 22.4% (inactive)
50 | O=C(CSc1n[nH]c(-c2ccc(S(=O)(=O)N3CCCCC3)cc2)n1)Nc1nccs1 | 44.6% (active)
51 | Cc1ccc(S(=O)(=O)Nc2cc(C)c(O)c(S(=O)(=O)c3ccc(C)cc3)c2)cc1 | 28.9% (active)
52 | Cc1nc(SCCC(=O)O)c2cc(-c3ccccc3)sc2n1 | 33.6% (active)

Reference: PubChem BioAssay AID493034 (The Scripps Research Institute Molecular Screening Center, 2011)
